Measurements taken from PubChem BioAssay (EPA / NIEHS).
“And” between values parts separate entries of the source, which are not always exact repeats. Equal values may be shown once. Records with an inconclusive call do not appear. Some compounds were tested as several samples or in several runs, with calls that do not always agree. The source made the active and inactive calls. How the source made its calls: active means hit-call score of the fitted dose curve at least 0.9, where 1 is the maximum; inconclusive means response in the unintended direction; inactive means score below 0.9.

Tested on: not listed separately
Experiment: TOX21_p53_BLA_p2_viability: Viability Assessment in the Tox21 HCT-116 p53 Agonism Beta-lactamase Assay, Phase 2 (AID 2283591);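 further: compound exposure lasted 16 h at 37 °C; actives lower the ATP signal meaning cytotoxicity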
Method in brief: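 HCT116 p53-bla cells, 4000/well, dosed after 5 h plating (217-fold dilution of DMSO stocks) and incubated 16 h at 37C. Viability taken as cellular ATP by CellTiter-Glo luminescence after 30 min RT; signal loss marks cytotoxicity.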
For `C=C(C)C(N)=O`, the outcome was “inactive”.
For `CC/C(=C(\c1ccccc1)c1ccc(OCCN(C)C)cc1)c1ccccc1`, the AC50 was 33.7 µM (active) and 69.5 µM (active) and 35.2 µM (active) and the outcome was “inactive”.
In the case of `C[C@]12CC[C@@H]3c4ccc(O)cc4CC[C@H]3[C@@H]1CC[C@@H]2O`, the outcome is reported as “inactive”.
In the case of `COC(=O)c1ccc(C(=O)OC)cc1`, the outcome is reported as “inactive”.
In the case of `O=C(c1ccc(OCCN2CCCCC2)cc1)c1c(-c2ccc(O)cc2)sc2cc(O)ccc12`, the AC50 is reported as 84.9 µM (active) and 71.8 µM (active) and 42.8 µM (active).
For `C#C[C@]1(O)CC[C@H]2[C@@H]3CCc4cc(O)ccc4[C@H]3CC[C@@]21C`, the outcome was “inactive”.

Target: Cellular tumor antigen p53 (Homo sapiens) (UniProt P04637)
Sequence (P04637 whole entry, looked up): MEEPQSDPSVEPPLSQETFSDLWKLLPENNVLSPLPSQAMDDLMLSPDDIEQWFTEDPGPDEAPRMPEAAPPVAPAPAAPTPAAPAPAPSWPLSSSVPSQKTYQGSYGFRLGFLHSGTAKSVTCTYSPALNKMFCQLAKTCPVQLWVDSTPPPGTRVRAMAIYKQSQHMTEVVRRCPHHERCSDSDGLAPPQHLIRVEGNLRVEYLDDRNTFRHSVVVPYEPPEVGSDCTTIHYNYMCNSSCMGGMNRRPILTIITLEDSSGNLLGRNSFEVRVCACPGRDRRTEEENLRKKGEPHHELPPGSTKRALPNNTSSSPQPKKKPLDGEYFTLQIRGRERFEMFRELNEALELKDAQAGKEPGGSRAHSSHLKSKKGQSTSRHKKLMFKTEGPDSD
Experiment: TOX21_p53_BLA_p2_ratio: Tox21 HCT-116 p53 Agonism Beta-lactamase Assay, Ratio, Phase 2 (AID 2283592)
Method in brief: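 In this cell-based reporter format, HCT116 cells were dosed with chemicals delivered from DMSO by 217-fold dilution and incubated 16 h at 37C. Emission at 460 and 530 nm after 2 h CCF4-AM loading provided the ratio, fitted upward versus DMSO.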
With `C=C(C)C(N)=O` the outcome was “inactive”.
With `CC/C(=C(\c1ccccc1)c1ccc(OCCN(C)C)cc1)c1ccccc1` the AC50 was 47.8 µM (active) and 84.4 µM (active) and 43.5 µM (active) and the outcome was “inactive”.
For `C[C@]12CC[C@@H]3c4ccc(O)cc4CC[C@H]3[C@@H]1CC[C@@H]2O`, the AC50 was 29 µM (active) and 16.7 µM (active) and the outcome was “inactive”.
In the case of `COC(=O)c1ccc(C(=O)OC)cc1`, the outcome is reported as “inactive”.
With `CCCCOCCOCCO` the outcome was “inactive”.
For `O=C(c1ccc(OCCN2CCCCC2)cc1)c1c(-c2ccc(O)cc2)sc2cc(O)ccc12`, the AC50 was 68.6 µM (active) and 62.8 µM (active) and 36.4 µM (active).
For `C#C[C@]1(O)CC[C@H]2[C@@H]3CCc4cc(O)ccc4[C@H]3CC[C@@]21C`, the AC50 was 9 µM (active) and 6.58 µM (active) and 7.36 µM (active).
